Experiment [1] in a line: Confirmatory screen NINDS Rhodamine qHTS for Zika virus inhibitors (AID 1347161). Further: nearly all actives have a fitted effect of over 60% in size. Further: potency means the concentration at half of the fitted maximal effect.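 On activity change, negative = inhibition: purified Zika NS2B-NS3 protease with linked NS2B cofactor domain and Rhodamine110 peptide substrate; plate controls were no-inhibitor control for no effect and no-enzyme control for full effect.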 In short, it runs like this:
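Single-chain NS2B-NS3 protease, 25 nM, pH 8.0; compounds preincubated 15 min. Activity: Rhodamine110 release from 1.5 microM substrate over 15 min, room temperature, data fitted to 4-parameter Hill.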

Experiment [2] in a line: Tertiary RLuc qRT-PCR qHTS assay for Zika virus inhibitors (AID 1347169). Further: nearly all actives have a fitted effect of over 55% in size. Further: potency means the concentration at half of the fitted maximal effect. In short, it runs like this: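 Vero, 1,000 cells/well, o/n 37 C; cpd pinned in DMSO; ZIKV-RLuc Cambodian, MOI 1-2, 48-72 h 37 C; live-cell RLuc substrate, lum read at 1-1.5 h.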
Experiment [3] is described as follows: qHTS to identify inhibitors of the type 1 interferon - major histocompatibility complex class I in skeletal muscle: primary screen against the NCATS Pharmaceutical Collection (AID 1347407).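 Further: luminescence of HiBiT knocked into endogenous HLA-B as interferon-induced MHC class I level; on the % scale 0 is the no-effect control and ±100 the full control effect.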 In short, it runs like this:
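Luminescence from HiBiT-tagged endogenous HLA-B*08:01 served as the read-out of IFN-beta-induced MHC class I in CRISPR-engineered C25cl48 myoblasts. Cells received 4 ng/ml IFN-beta plus compound (high final 46 uM, […]) for 24 h.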

The nature of experiment [4]: qHTS to identify inhibitors of the type 1 interferon - major histocompatibility complex class I in skeletal muscle: primary screen against the NCATS Mechanism Interrogation Plate v5.0 (MIPE) Libary (AID 1347411). Further: nearly all actives have a fitted effect of over 65% in size. Further: potency means the concentration at half of the fitted maximal effect.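 On activity change, negative = inhibition: plate controls were vehicle for no effect and reference inhibitor for full effect.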 In short, it runs like this:
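Immortalized human myoblasts (C25cl48) with HiBit knocked into endogenous HLA-B*08:01 were stimulated with 4 ng/ml IFN-beta and given compounds in 11-point 1:3 titration from 46 uM. After 24 h at 37 C, lytic HiBiT luminescence was read.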

For experiment [5], the target named is Protein phosphatase 1D (Homo sapiens) (UniProt O15297). In words: RapidFire Mass Spectrometry qHTS Assay for Modulators of WT P53-Induced Phosphatase 1 (WIP1) (AID 1347424).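 Further: amount of dephosphorylated VEPPL-S-QETFS peptide product formed by WIP1; plate controls were DMSO wells for no effect and GSK830371 inhibitor control at 10 µM for full effect.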 In short, it runs like this:
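10 nM WIP1 + cpd, 1 h RT; + 2 uM VEPPL-pS-QETFS, 5 min RT; stop 0.5% formic acid; labelled product standard 1 uM; RapidFire MS. Buffer 50 mM Tris pH 7.5, 30 mM MgCl2, 1 mM TCEP.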

For experiment [6] the target is unchanged. In words: Rhodamine-PBP qHTS Assay for Modulators of WT P53-Induced Phosphatase 1 (WIP1) (AID 1347425). Further: % of control where 0% means no effect. In short, it runs like this:
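5 nM WIP1 + 10 uM Rh-PBP, 50 mM Tris pH 7.5, 30 mM MgCl2, 1 mM TCEP, 0.1 mM EGTA, BSA; cpds pinned, 1 hr RT; + 10 uM phosphopeptide; fluorescence 1-min reads x 11 min; delta = f1 - f0.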

A short description of experiment [7]: Primary qHTS for inhibitors of La Crosse Virus (LACV) - induced cell death in SH-SY5Y cells (AID 1508616).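 Further: top concentration of the series differs between compounds; 0% = infected DMSO wells and 100% = uninfected DMSO wells; higher means more rescue of cells from virus-induced death.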 In short, it runs like this:
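SH-SY5Y cells (6000/well) plated 24 h, then given compounds by pin transfer and LACV at 0.01 MOI for 6 days at 37C. Viability measured by ATPLite luminescence, normalized to infected DMSO and uninfected DMSO.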

Experiment [8] has as its target Calcium and integrin-binding protein 1 (Homo sapiens) (UniProt Q99828). In words: Primary qHTS for Identification of Calcium Integrin Binding Protein 1 (CIB1) Competitor (AID 1508620).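 Further: GST tagged CIB1 binding a fluorescein labelled alphaIIb integrin peptide tracer; top concentration of the series differs between compounds; on the % scale 0 is the no-effect control and ±100 the full control effect.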 In short, it runs like this:
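CIB1-GST (1 uM final) and compound incubated 15 min at room temperature before adding FITC-alphaIIb peptide tracer (100 nM final). Competition for binding read by fluorescence polarization (ex 480, em 540) after another 15 min at room temperature.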

Experiment [9] in a line: Counterscreen qHTS for small molecule stabilizers of the endoplasmic reticulum resident proteome: GLuc-NoTag assay (AID 1508627).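 Further: 0% = thapsigargin alone and -100% = DMSO vehicle control.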 In short, it runs like this: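 Luminescence of Gaussia luciferase secreted into the medium (coelenterazine, 0.07x final, unlysed cells) was the read-out. Human SH-SY5Y neuroblastoma cells constitutively secreting untagged GLuc received compound for 19 h, then 100 nM thapsigargin for 4 h.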

A short description of experiment [10]: Confirmatory qHTS for small molecule stabilizers of the endoplasmic reticulum resident proteome: Secreted ER Calcium Modulated Protein (SERCaMP) assay (AID 1508628). Further: on the % scale 0 is the no-effect control and ±100 the full control effect; nearly all actives have a fitted effect of over 40% in size. In short, it runs like this: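 SH-SY5Y cells stably expressing GLuc-SERCaMP, treated 16 h with compound (primary 1.53, 7.67, 38.3 uM; confirmation 11 concentrations, up to 76.6 uM), then 100 nM thapsigargin for 4 h. Secreted Gaussia luciferase in medium read by coelenterazine luminescence.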

Experiment [11] in a line: HepG2 cells viability qHTS for Zika virus inhibitors (AID 1347168). Further: potency means the concentration at half of the fitted maximal effect. In short, it runs like this:
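Compounds were tested in concentration series on cells grown in DMEM containing 4% FBS. After 24 to 48 hours, cellular ATP was measured by luminescence with CellTiter Glo.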

The subject of experiment [12] is Zika virus NS2B-NS3 protease (linked construct). In words: Primary screen NINDS Rhodamine qHTS for Zika virus inhibitors (AID 1347160). Further: nearly all actives have a fitted effect of over 55% in size. Conditions: outcome: dose series up to 57.1 µM unless noted. In short, it runs like this:
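Kinetic fluorescence (Ex 480 nm, Em 540 nm) over 15 min with 1.5 microM Rhodamine110 peptide and 25 nM linked protease.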

The target of experiment [13] is Lysine-specific demethylase 5B (Homo sapiens) (UniProt Q9UGL1). In words: Optimization screen for KDM5B Histone Demethylases FDH coupled qHTS against the LOPAC library (AID 1347166). Further: 0% is about no effect. To be noted: KDM5B demethylation, FDH-coupled NADH fluorescence (FDH is formaldehyde dehydrogenase); at 57.5 µM (top of the series). In short, it runs like this: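 KDM5BDeltaAP (200nM final) preincubated 10 min with compound, then 12.5uM H3K4Me3, 25uM a-ketoglutarate, ascorbate, Fe(II), NAD+ and FDH added; 50mM HEPES pH 7.5, 0.01% Tween-20. NADH fluorescence (340/450 nm) change over 30 min, room temperature.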

A short description of experiment [14]: qHTS to identify inhibitors of the type 1 interferon - major histocompatibility complex class I in skeletal muscle: primary screen against the NCATS LOPAC collection (AID 1347405).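 Further: lytic HiBiT luminescence reporting HLA-B protein level; on the % scale 0 is the no-effect control and ±100 the full control effect.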 In short, it runs like this:
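CRISPR-engineered immortalized human myoblasts (C25cl48) with HiBiT fused to endogenous HLA-B*08:01, stimulated with 4 ng/ml IFN-beta. LOPAC compounds tested as a 7-point 1:4.3 titration (top 46 uM final), 24 h at 37 C; lytic HiBiT luminescence read.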

Experiment [15] is described as follows: qHTS for inhibitors of adenylyl cyclases using a fission yeast platform: a pilot screen against the NCATS LOPAC library (AID 1347410).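 Further: plate controls were DMSO vehicle for no effect and DPI positive control for full effect.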 In short, it runs like this:
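Fission yeast qHTS: CHP2027 cells (AC9-GNAS-PDE4D2, fbp1-GFP), 5x10^6 cells/mL working density, EMM + His/Lys/Ura; LOPAC at up to 57 µM final; 18 h dark, 30C; GFP by laser cytometry. DPI positive control, DMSO vehicle.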

Experiment [16] can be described thus: Validation qHTS assay for inhibitors of Activation Induced Cytidine Deaminase (AID): UDG Counterscreen signal (AID 1347427). Further: 0% is about no effect. In short, it runs like this:
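Counterscreen read of UDG activity (2 U/mL, 4/3x) in the FRET deamination format with AID (1 uM, 4/3x), DJC20/DJC23 substrates (250 nM, 4x), 4 h at room temperature. NaOH stop, fluorescence at 560 ex/665 em.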

Experiment [17] has as its target Calcium and integrin-binding protein 1 (Homo sapiens) (UniProt Q99828). In words: Validation qHTS for Identification of Calcium Integrin Binding protein 1 (CIB1) Competitor (AID 1508618). Further: on the % scale 0 is the no-effect control and ±100 the full control effect. In short, it runs like this:
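Displacement of FITC-alphaIIb peptide (100 nM) from CIB1-GST (1 uM) is monitored by polarization in quantitative HTS format; buffer carries 5 mM CaCl2 and 125 mM NaCl at pH 7.4, incubations are at room temperature.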

The subject of experiment [18] is Zika virus NS2B-NS3 protease (linked). In words: 384 well plate NINDS AMC confirmatory qHTS for Zika virus inhibitors (AID 1347163). Further: potency means the concentration at half of the fitted maximal effect; nearly all actives have a fitted effect of over 50% in size. To be noted: Recombinant NS2B-NS3 protease, Ac-VKTGKR-AMC fluorescence. In short, it runs like this: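 Linked NS2B-NS3 protease (final 5 nM, 30 nM or 60 nM) was preincubated with compounds (final up to 1 mM) for ~15 minutes. Ac-VKTGKR-AMC substrate (final 30 microM) then reacted for 25 minutes at room temperature in the dark. Fluorescence (ex 355/em 460 nm) was normalized to no-enzyme and no-inhibitor controls.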

For experiment [19], the system named is Zika virus NS2B-NS3 protease (linked construct). In words: 384 well plate NINDS Rhodamine confirmatory qHTS for Zika virus inhibitors (AID 1347164).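 Further: fluorescence from protease cleavage of Ac-LKRR-rhodamine 110 substrate; potency means the concentration at half of the fitted maximal effect; nearly all actives have a fitted effect of over 65% in size.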 To be noted: rhodamine-110 peptide substrate fluorescence. In short, it runs like this:
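Enzyme (final 5/30/60 nM) + cpd (DMSO), ~15 min; add Ac-LKRR-Rd 10 microM final; 25 min RT, dark; FI ex 485/em 538; normalized to no-enzyme, no-inhibitor ctrls; aprotinin intraplate ctrl.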

Structures are written as SMILES. A number with no mark means an inactive call. Inconclusive results are not listed. Active and inactive are the calls of the source. The call rests on the fitted dose curve; in most records, active means well fitted curve in the direction sought with a large enough effect; inconclusive means small, poorly fitted or top-dose-only effect, or another doubt; inactive means no such curve, though single readings can be large; an effect the other way counts as inactive or inconclusive.

Calcium and integrin-binding protein 1 (Homo sapiens), sequence (Q99828 whole entry, looked up): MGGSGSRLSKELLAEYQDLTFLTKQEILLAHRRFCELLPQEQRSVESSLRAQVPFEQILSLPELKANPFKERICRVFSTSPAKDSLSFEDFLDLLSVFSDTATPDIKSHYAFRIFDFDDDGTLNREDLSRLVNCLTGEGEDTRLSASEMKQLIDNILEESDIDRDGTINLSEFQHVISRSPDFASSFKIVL
Protein phosphatase 1D (Homo sapiens), sequence (O15297 whole entry, looked up): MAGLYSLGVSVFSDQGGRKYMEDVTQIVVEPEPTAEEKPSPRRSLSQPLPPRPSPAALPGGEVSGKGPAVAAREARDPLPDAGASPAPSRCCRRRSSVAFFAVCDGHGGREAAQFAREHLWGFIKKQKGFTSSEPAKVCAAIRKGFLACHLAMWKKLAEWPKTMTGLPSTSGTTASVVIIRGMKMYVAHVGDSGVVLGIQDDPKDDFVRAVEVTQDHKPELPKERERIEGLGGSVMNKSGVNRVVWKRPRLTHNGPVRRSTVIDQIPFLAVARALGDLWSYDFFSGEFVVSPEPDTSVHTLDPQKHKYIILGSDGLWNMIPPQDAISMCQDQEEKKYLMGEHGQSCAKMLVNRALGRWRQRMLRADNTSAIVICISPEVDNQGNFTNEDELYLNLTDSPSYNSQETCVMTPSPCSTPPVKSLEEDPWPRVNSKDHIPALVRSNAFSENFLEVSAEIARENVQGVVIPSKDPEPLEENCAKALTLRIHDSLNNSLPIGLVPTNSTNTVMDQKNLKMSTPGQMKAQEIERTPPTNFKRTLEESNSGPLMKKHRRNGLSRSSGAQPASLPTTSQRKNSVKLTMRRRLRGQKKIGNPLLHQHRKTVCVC
Lysine-specific demethylase 5B (Homo sapiens), sequence (Q9UGL1 whole entry, looked up): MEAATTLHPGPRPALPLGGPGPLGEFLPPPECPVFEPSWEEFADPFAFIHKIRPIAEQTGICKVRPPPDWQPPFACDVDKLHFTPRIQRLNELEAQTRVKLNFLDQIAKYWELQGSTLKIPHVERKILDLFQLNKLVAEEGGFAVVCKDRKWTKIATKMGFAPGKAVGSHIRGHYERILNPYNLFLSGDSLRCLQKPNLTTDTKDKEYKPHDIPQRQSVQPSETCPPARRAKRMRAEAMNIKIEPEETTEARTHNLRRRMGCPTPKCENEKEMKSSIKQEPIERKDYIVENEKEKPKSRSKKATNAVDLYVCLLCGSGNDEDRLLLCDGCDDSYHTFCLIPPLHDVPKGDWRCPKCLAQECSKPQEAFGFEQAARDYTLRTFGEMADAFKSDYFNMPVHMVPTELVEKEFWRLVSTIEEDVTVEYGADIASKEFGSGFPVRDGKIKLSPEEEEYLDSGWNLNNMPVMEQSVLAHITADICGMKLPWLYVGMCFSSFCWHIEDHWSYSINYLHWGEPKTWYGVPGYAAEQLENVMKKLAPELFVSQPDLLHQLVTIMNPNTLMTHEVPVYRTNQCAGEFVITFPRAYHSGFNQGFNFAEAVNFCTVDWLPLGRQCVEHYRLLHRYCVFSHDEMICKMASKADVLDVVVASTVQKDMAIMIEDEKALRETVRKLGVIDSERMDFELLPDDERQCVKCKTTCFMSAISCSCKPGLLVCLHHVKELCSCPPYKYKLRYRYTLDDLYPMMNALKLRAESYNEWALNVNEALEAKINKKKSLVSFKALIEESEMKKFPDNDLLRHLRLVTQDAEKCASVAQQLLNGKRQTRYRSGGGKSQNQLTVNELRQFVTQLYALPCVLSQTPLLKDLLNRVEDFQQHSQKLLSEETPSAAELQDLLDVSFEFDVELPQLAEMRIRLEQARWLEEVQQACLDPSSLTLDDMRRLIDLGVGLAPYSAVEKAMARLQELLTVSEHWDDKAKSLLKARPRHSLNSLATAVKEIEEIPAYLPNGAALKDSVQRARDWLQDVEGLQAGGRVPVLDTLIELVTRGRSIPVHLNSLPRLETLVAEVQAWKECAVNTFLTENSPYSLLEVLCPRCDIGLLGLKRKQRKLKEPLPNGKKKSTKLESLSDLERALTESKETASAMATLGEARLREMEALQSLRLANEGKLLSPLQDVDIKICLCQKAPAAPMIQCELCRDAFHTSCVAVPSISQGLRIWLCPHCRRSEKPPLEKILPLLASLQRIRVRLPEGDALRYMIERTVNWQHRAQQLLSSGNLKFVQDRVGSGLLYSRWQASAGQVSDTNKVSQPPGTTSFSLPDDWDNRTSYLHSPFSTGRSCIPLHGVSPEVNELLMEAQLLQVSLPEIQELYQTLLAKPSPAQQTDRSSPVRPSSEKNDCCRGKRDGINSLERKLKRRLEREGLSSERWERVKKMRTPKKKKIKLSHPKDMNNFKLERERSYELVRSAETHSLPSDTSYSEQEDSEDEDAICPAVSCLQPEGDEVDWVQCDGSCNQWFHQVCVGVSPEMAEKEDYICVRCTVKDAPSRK

On to `CC(C)(Sc1cc(C(C)(C)C)c(O)c(C(C)(C)C)c1)Sc1cc(C(C)(C)C)c(O)c(C(C)(C)C)c1`, for which the Potency result in experiment [1], in [3], in experiment [4], in experiment [7] and in experiment [10] was “inactive” each time. Moreover, the activity change, negative = inhibition in experiment [2] was -19.1% [at 0.566 µM]. In addition, the call in [5], in experiment [6], in experiment [8] and in [9] was inactive.

Regarding `CCCc1nc(C)c2c(=O)[nH]c(-c3cc(S(=O)(=O)N4CCN(CC)CC4)ccc3OCC)nn12`, the Potency entry in experiment [1], in experiment [11], in experiment [2], in experiment [3], in experiment [4] and in experiment [7] was “inactive” in each case. Also, the compound was called inactive in experiment [5], in experiment [6] and in experiment [8].

On to `Cc1nnc(C(=O)NC(C)(C)c2nc(C(=O)NCc3ccc(F)cc3)c(O)c(=O)n2C)o1`, for which the outcome in experiment [12], in experiment [5], in experiment [6] and in experiment [8] was inactive. Further, the Potency result in experiment [3], in [4] and in experiment [7] was “inactive” in each case.

Turning to `CCN(CC)CC#CCOC(=O)C(O)(c1ccccc1)C1CCCCC1` (stereo unspecified), the activity, negative = inhibition in experiment [13] was -11%. In addition, the compound was classed as inactive in [14], in experiment [15] and in [16]. For the same compound, the Potency entry in experiment [7] is “inactive”.

In the case of `CNS(=O)(=O)CCc1ccc2[nH]cc(C3CCN(C)CC3)c2c1`, the result in experiment [12], in experiment [14], in [15], in experiment [5], in experiment [6] and in [17] was inactive. The result in [8] was inactive. For the same compound, the Potency entry in experiment [3] and in [7] was “inactive” in each case.

Take `O=C(O)CCn1c2c(c3ccccc31)C[C@H](NS(=O)(=O)c1ccc(F)cc1)CC2`: the compound was classed as inactive in experiment [12], in experiment [5] and in experiment [6].

On to `CC(C)NCC(O)c1ccc(NS(C)(=O)=O)cc1` (stereo unspecified), for which the activity, negative = inhibition in experiment [13] was -4.54%. In addition, the outcome in experiment [14], in experiment [15], in experiment [16], in experiment [17] and in [8] was inactive. Further, the Potency entry in experiment [4] and in experiment [7] was “inactive” in each case.

For `CNC(=O)c1cc(Oc2ccc(NC(=O)Nc3ccc(Cl)c(C(F)(F)F)c3)cc2)ccn1`, the Potency in [1] is 25.5 µM (active); in [11], 33.9 µM (active); in experiment [4], 16.5 µM (active). The Potency result in experiment [3] and in [7] was “inactive” throughout. Also, the compound was called inactive in experiment [5] and in experiment [6].

Consider `COC(=O)Nc1nc2ccc(C(=O)c3ccccc3)cc2[nH]1`, for which the Potency in experiment [18] is 126 µM (active); in experiment [19], 178 µM (active); in experiment [2], 0.829 µM (active). Besides, the Potency entry in [11] is “inactive”. Further, the call in experiment [5] and in experiment [6] was inactive.

Turning to `O=C(NCC1CN(c2ccc(N3CCOCC3=O)cc2)C(=O)O1)c1ccc(Cl)s1` (stereo unspecified), the compound was classed as inactive in experiment [12], in [5], in experiment [6] and in experiment [8]. The Potency result in experiment [3], in [4] and in experiment [7] was “inactive” each time.

Regarding `O=C(O)c1ccc(-n2nc(-c3ccccc3O)nc2-c2ccccc2O)cc1`, the Potency in experiment [1] is 11 µM (active); in experiment [18], 112 µM (active); in [19] it was 35.5 µM (active); in experiment [2], 13.1 µM (active). The Potency entry in experiment [11], in [3], in [4] and in experiment [7] was “inactive” each time. For the same compound, the compound was classed as inactive in [5], in experiment [6] and in experiment [8].

With `CC(=O)[C@H]1CC[C@H]2[C@@H]3CCC4=CC(=O)CC[C@]4(C)[C@H]3CC[C@]12C`, in experiment [13], the activity, negative = inhibition is -4.17%. The compound was called inactive in [16] and in experiment [17]. The Potency entry in experiment [7] is “inactive”.

The values above are taken from PubChem BioAssay (NCATS).
